Results published in PubChem BioAssay (Tox21).
Inconclusive results are not listed. A call without a number means that no potency is given here. Calls of active or inactive are those of the source. Unless noted, the call rests on the fitted dose curve.

What was measured:
[1] = Nuclear factor erythroid 2-related factor 2/antioxidant responsive element (Nrf2/ARE) small molecule agonists: qHTS cell viability counter screen in human keratinocytes (AID 1919968; active means well fitted curve in the direction sought with a large enough effect in the repeat runs; an effect the other way counts as inactive or inconclusive; further: nearly all actives have a fitted effect of over 55% in size; further: potency means the concentration at half of the fitted maximal effect)
How it was run: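 KeratinoSens cells (HaCaT keratinocytes stably carrying an ARE-luciferase reporter) were seeded at 1,500 cells/well and rested 5 h at 37 C/5% CO2. They were then exposed to compounds in DMSO for 23 h. Viability was read by CellTiter-Fluor fluorescence after 1 h.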

[2] = target: Gonadotropin-releasing hormone receptor (Homo sapiens) (UniProt P30968); assay: Human gonadotropin-releasing hormone receptor (GnRHR) small molecule agonists, calcium flux assay in GnRHR-HEK293 cells (AID 1920063); further: nearly all actives have a fitted effect of over 35% in size
How it was run: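 HEK293 cells stably expressing human GnRHR were plated 18 h at 37 °C, loaded with calcium dye 1 h at 37 °C, then given compound in agonist mode; fluorescence (Ex/Em 480/540) read kinetically for 3 min at 1 s intervals.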

[3] = target: KiSS-1 receptor (Homo sapiens) (UniProt Q969F8); assay: Human kisspeptin (KISS1R) small molecule agonists, calcium flux assay in KISS1R-HEK293 cells (AID 1920064; active means well fitted curve in the direction sought with a large enough effect in the repeat runs; an effect the other way counts as inactive or inconclusive)
How it was run: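 HEK293 cells stably expressing human KISS1R were plated 18 h at 37 °C, loaded with calcium dye for 1 h at 37 °C, then given compound by pin tool. Fluorescence (Ex/Em 480/540) was read kinetically for 3 min.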

[4] = G protein-coupled receptor (GPCR) small molecule agonists, calcium flux assay: HEK293 wild type cell line counter screen (AID 1920065)
How it was run: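 Cells were plated and cultured 18 h at 37 C/5% CO2, then loaded with calcium dye for 1 h at 37 C. Compounds in DMSO were pin-transferred in agonist mode, and fluorescence (Ex/Em 480/540) was read kinetically for 3 min at 1 s intervals.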

[5] = p53 small molecule agonists, cell-based qHTS assay with human liver microsomes (AID 1963577);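 further: p53 response element beta-lactamase reporter cells with liver microsomes plus NADPH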
How it was run: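 Metabolically competent format: test substances, human liver microsomes and NADPH (both 0.5 mg/mL final) incubated with p53RE-bla cells 16 h at 37 C. Beta-lactamase reporter signal then quantified by fluorescence.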

[6] = p53 small molecule agonists, cell-based qHTS assay with rat liver microsomes (AID 1963578)
How it was run: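 Each plate received p53RE-bla cells, then compound, then rat liver microsomes and NADPH (both 0.5 mg/mL final). Plates were held 16 h at 37 C, and beta-lactamase activity was detected with LiveBLAzer over 2 h.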

[7] = p53 small molecule agonists, cell-based qHTS assay with human liver microsomes: qHTS cell viability counter screen (AID 1963579); further: nearly all actives have a fitted effect of over 45% in size
How it was run: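 Tox21 library compounds, delivered from DMSO stocks, were tested on p53RE-bla cells together with 0.5 mg/mL human liver microsomes and 0.5 mg/mL NADPH (final) over 16 h at 37 C; CellTiter-Glo luminescence served as the cytotoxicity measure.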

[8] = p53 small molecule agonists, cell-based qHTS assay: qHTS cell viability counter screen (AID 1963581); further: nearly all actives have a fitted effect of over 45% in size
How it was run: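 p53RE-bla HCT-116 cells were exposed to compounds for 16 h at 37 C; after the beta-lactamase FRET read in the same wells, CellTiter-Glo was added and luminescence (intracellular ATP) read after 30 min at room temperature.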

[9] = target: 5-hydroxytryptamine receptor 2A (Homo sapiens) (UniProt P28223); assay: 5-hydroxytryptamine receptor 2A (HTR2A) small molecule antagonists, cell-based qHTS assay (AID 1963586); further: nearly all actives have a fitted effect of over 45% in size
How it was run: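 Antagonist-mode intracellular calcium assay: DOI (4 nM) added after 5 min compound pre-incubation at room temperature to dye-loaded HTR2A-CHO cells. Fluorescence followed for 3 min, sampled every second.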

[10] = target: 5-hydroxytryptamine receptor 2A (Homo sapiens) (UniProt P28223); assay: 5-hydroxytryptamine receptor 2A (HTR2A) small molecule agonists, cell-based qHTS assay (AID 1963587); further: nearly all actives have a fitted effect of over 30% in size; further: potency means the concentration at half of the fitted maximal effect
How it was run: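 HTR2A-CHO cells, plated 18 h at 37 C/5% CO2, dye-loaded 1 h at 37 C; compounds in DMSO added by pin tool (agonist mode). Intracellular calcium flux read as kinetic fluorescence on FDSS over 2 min at 1 s intervals.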

[11] = target: Muscarinic acetylcholine receptor M1 (Homo sapiens) (UniProt P11229); assay: Cholinergic receptor muscarinic 1 (CHRM1) small molecule antagonists, cell-based qHTS assay (AID 1963588); further: nearly all actives have a fitted effect of over 40% in size; further: potency means the concentration at half of the fitted maximal effect
How it was run: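 CHRM1-CHO calcium-flux assay, antagonist mode. Cells were seeded 18 h, dye-loaded 1 h at 37 C and given compound for 5 min at RT, then acetylcholine was added at 50nM. FDSS fluorescence was read 3 min; 15 concentrations, three runs.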

[12] = target: Muscarinic acetylcholine receptor M1 (Homo sapiens) (UniProt P11229); assay: Cholinergic receptor muscarinic 1 (CHRM1) small molecule agonists, cell-based qHTS assay (AID 1963589); further: nearly all actives have a fitted effect of over 35% in size
How it was run: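 CHO cells stably expressing human CHRM1, seeded 18 h at 37 C/5% CO2, dye-loaded 1 h at 37 C, then given compound in agonist mode; intracellular calcium fluorescence read kinetically at 1 s intervals. Fifteen concentrations, three independent runs.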

[13] = cAMP Responsive Elements (CRE) small molecule agonists, cell-based qHTS assay (AID 1963590)
How it was run: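 CRE-bla HEK 293T cells in DMEM with 10% dialyzed FBS, NEAA, pyruvate and 25 mM HEPES were plated 18 h at 37 C/5% CO2, then exposed to compounds in DMSO for 3 h before LiveBLAzer B/G FRET substrate addition.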

[14] = target: Beta-2 adrenergic receptor (Homo sapiens) (UniProt P07550); assay: Adrenergic beta2 receptor (ADRB2) small molecule antagonists, cell-based qHTS assay (AID 1963592); further: nearly all actives have a fitted effect of over 50% in size; further: potency means the concentration at half of the fitted maximal effect
How it was run: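 Cells (CHO, stable ADRB2 overexpression) incubated 18-20hr at 37C; compounds added from DMSO; agonist mix (1nM isoproterenol, 100uM IBMX, 25uM Ro-20-1724) added; 0.5hr RT; d2-cAMP and anti-cAMP-cryptate added; 1hr RT; 665/615 nm read.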

[15] = target: D(2) dopamine receptor (Homo sapiens) (UniProt P14416); assay: Dopamine D2 receptor (DRD2) small molecule agonists, cell-based qHTS assay (AID 1963594); further: nearly all actives have a fitted effect of over 35% in size; further: potency means the concentration at half of the fitted maximal effect
How it was run: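 HEK293 cells stably expressing DRD2 were cultured 24 h at 37 C, then given Ro20-1724 (0.1 mM final) and compounds for 10 min at room temperature. NKH477 (200nM) was then added for 30 min. cAMP was read by HTRF.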

[16] = target: D(2) dopamine receptor (Homo sapiens) (UniProt P14416); assay: Dopamine D2 receptor (DRD2) small molecule antagonists, cell-based qHTS assay (AID 1963595; active means well fitted inhibition curve with a large enough effect in the signal ratio in the repeat runs, with a control signal flat; the % refers to the signal ratio)
How it was run: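 Human DRD2 antagonist qHTS measuring cAMP by HTRF. The cells are exposed to compound for 10 min, then to NKH477 (200 nM) and quinpirole (12 nM) for 30 min at RT, with Ro20-1724 (0.1 mM) present throughout.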

[17] = p53 small molecule agonists, cell-based qHTS assay with rat liver microsomes: qHTS cell viability counter screen (AID 1963580); further: nearly all actives have a fitted effect of over 45% in size
How it was run: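 p53RE-bla HCT-116 cells (4,000/well) rested 5 h at 37 C, then given Tox21 compounds in DMSO with rat liver microsomes (0.5 mg/mL final) plus NADPH (0.5 mg/mL final) for 16 h at 37 C. Viability read by CellTiter-Glo luminescence after 30 min at room temperature.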

[18] = cAMP Responsive Elements (CRE) small molecule antagonists, cell-based qHTS assay (AID 1963591; active means well fitted inhibition curve with a large enough effect in the signal ratio in the repeat runs, not every such curve was filed as active; the % refers to the signal ratio)
How it was run: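 CRE-bla HEK293T cells were plated 18 h at 37 °C/5% CO2, pinned with compound in DMSO, then stimulated with NKH477 at 0.25 uM final for 3 h. LiveBLAzer B/G FRET substrate was added and plates incubated 2 h at room temperature.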

[19] = target: Beta-2 adrenergic receptor (Homo sapiens) (UniProt P07550); assay: Adrenergic beta2 receptor (ADRB2) small molecule agonists, cell-based qHTS assay (AID 1963593);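 further: CHO cells stably overexpressing human ADRB2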
How it was run: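 CHO cells stably over-expressing ADRB2 were plated overnight at 37C, then dosed with compounds plus a stimulation mix containing 100uM IBMX and 25uM Ro-20-1724 for 0.5hr at room temperature. cAMP was measured by HTRF competition, 1hr.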

[20] = p53 small molecule agonists, cell-based qHTS assay (AID 1963582; active means well fitted activation curve with a large enough effect in the signal ratio in the repeat runs, not every such curve was filed as active; the % refers to the signal ratio)
How it was run: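 p53RE-bla beta-lactamase reporter cells rested 5 h at 37 C/5% CO2, then received compounds in DMSO by pin transfer and were incubated 16 h at 37 C. LiveBLAzer B/G FRET substrate was loaded for 2 h at room temperature before fluorescence reading.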

Beta-2 adrenergic receptor (Homo sapiens), sequence (P07550 whole entry, looked up): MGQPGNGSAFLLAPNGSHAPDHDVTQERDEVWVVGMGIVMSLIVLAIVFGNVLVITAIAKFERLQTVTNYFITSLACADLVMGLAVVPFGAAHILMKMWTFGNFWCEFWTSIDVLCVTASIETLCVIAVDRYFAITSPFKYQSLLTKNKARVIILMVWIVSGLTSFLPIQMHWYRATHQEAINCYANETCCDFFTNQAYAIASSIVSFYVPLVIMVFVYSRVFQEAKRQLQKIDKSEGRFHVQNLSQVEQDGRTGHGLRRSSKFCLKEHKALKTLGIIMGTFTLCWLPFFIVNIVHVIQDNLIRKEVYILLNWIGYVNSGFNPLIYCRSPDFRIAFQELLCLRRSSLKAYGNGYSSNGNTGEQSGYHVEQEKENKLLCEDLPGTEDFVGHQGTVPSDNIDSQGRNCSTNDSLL
KiSS-1 receptor (Homo sapiens), sequence (Q969F8 whole entry, looked up): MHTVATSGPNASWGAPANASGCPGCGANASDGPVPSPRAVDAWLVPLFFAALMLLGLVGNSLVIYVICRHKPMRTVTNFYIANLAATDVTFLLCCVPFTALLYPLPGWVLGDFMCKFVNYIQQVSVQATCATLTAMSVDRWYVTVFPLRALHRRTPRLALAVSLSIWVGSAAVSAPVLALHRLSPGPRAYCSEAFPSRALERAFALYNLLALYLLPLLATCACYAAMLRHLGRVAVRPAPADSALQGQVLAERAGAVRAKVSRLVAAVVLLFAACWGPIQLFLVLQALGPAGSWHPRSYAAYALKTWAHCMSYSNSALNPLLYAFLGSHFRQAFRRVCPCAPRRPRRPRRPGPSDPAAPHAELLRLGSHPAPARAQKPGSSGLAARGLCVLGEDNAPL
5-hydroxytryptamine receptor 2A (Homo sapiens), sequence (P28223 whole entry, looked up): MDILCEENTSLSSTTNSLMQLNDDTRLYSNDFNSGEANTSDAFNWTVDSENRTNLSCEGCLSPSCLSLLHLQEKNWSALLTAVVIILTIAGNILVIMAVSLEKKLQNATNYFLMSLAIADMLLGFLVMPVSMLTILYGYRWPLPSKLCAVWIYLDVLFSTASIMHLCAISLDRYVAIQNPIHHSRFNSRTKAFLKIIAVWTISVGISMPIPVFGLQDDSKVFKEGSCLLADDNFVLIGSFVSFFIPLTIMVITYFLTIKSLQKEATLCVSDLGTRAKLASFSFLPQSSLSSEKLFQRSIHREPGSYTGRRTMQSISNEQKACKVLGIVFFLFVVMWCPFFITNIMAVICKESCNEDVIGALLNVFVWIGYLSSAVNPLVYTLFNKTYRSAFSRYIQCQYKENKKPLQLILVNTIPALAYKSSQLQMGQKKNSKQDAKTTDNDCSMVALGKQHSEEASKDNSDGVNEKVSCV
Muscarinic acetylcholine receptor M1 (Homo sapiens), sequence (P11229 whole entry, looked up): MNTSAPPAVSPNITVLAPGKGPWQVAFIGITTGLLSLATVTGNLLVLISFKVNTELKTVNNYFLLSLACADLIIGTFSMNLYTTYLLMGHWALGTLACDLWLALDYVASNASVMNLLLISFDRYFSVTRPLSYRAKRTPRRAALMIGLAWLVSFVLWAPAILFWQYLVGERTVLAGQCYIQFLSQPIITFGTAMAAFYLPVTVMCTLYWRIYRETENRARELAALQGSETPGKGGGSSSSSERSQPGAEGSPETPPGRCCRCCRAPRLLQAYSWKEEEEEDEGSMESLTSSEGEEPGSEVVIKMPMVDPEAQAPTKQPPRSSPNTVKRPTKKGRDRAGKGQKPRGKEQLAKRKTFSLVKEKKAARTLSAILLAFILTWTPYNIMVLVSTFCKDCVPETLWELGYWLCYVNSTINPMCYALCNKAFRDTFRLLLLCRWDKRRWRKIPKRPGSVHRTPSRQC
D(2) dopamine receptor (Homo sapiens), sequence (P14416 whole entry, looked up): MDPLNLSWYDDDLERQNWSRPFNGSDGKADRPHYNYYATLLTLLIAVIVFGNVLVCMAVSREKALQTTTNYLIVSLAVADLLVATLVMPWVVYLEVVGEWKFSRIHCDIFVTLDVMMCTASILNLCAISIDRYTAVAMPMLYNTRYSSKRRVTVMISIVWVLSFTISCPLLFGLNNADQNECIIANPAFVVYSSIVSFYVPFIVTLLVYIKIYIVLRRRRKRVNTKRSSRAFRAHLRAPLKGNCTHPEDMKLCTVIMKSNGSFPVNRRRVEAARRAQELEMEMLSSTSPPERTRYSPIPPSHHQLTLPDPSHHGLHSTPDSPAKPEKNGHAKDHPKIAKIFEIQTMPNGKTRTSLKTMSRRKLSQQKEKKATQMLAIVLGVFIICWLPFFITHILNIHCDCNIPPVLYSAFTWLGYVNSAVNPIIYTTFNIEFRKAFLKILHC
Gonadotropin-releasing hormone receptor (Homo sapiens), sequence (P30968 whole entry, looked up): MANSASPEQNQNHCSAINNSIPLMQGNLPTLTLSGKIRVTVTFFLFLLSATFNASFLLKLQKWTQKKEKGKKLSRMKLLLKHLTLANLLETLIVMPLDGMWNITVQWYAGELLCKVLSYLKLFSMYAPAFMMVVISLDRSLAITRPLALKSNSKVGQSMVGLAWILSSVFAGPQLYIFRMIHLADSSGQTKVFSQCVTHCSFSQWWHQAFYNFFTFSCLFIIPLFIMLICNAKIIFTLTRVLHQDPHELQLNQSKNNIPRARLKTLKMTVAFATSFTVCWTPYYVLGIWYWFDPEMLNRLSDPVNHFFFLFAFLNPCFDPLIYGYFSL

Compound	Potency [1]	Potency [2]	Potency [3]	Potency [4]	Potency [5]	Potency [6]	Potency [7]	Potency [8]	Potency [9]	Potency [10]	Potency [11]	Potency [12]	Potency [13]	Potency [14]	Potency [15]	Potency [16]	Potency [17]	Potency [18]	Potency [19]	Potency [20]
C/C=C/C=C/CO	inactive	inactive	inactive	inactive	inactive	inactive	inactive	inactive	inactive	inactive	inactive	inactive	inactive	inactive	inactive	inactive				
C=CC(=O)OCCC#N	inactive	inactive	inactive	inactive	inactive	inactive		inactive	inactive	inactive		inactive	inactive	inactive	inactive	inactive	inactive	inactive	inactive	
Oc1ccc(Cc2ccccc2)cc1	inactive	inactive	inactive	inactive	inactive	inactive		inactive	inactive		inactive	inactive		inactive	inactive	inactive	inactive			inactive
O=C(/C=C/c1ccccc1)OCCc1ccccc1	inactive	inactive	inactive	inactive	inactive	inactive	inactive	inactive	inactive	inactive	inactive		inactive	inactive	inactive			inactive		inactive
C=CCOC(=O)CCC1CCCCC1	inactive	inactive	inactive	inactive	inactive	inactive	inactive	inactive	inactive	inactive	inactive		inactive		inactive	inactive		inactive	inactive	inactive
CC(C)(C)c1cc(CO)cc(C(C)(C)C)c1O	inactive	inactive	inactive	inactive	inactive	inactive	inactive			inactive		inactive	inactive	inactive	inactive	inactive				inactive
C1CCC2=NCCCN2CC1	inactive	inactive	inactive	inactive	inactive		inactive		inactive	inactive	inactive	inactive	inactive	inactive	inactive	inactive	inactive	inactive		inactive
CCN(CC)CCOC(=O)C(c1ccccc1)C1CCCCC1 (stereo unspecified)	inactive	inactive	inactive	inactive	inactive	inactive					0.041 µM (active)	inactive		inactive	inactive		inactive	inactive	inactive	
CCO[Si](CC(C)C)(OCC)OCC	inactive	inactive	inactive	inactive	inactive		inactive	inactive	inactive	inactive	inactive	inactive	inactive	inactive	inactive	inactive	inactive	inactive		
Cc1ccc(Cl)cc1N	inactive	inactive	inactive	inactive	inactive		inactive	inactive		inactive	inactive	inactive	inactive	inactive	inactive	inactive	inactive			inactive
CCN(CC)CCNC(=O)c1c(C)[nH]c(/C=C2\C(=O)Nc3ccc(F)cc32)c1C	29.8 µM (active)	inactive	inactive	inactive	inactive		inactive	inactive		inactive		inactive	inactive					inactive		inactive
CCOc1ccc(NC(C)=O)cc1N	inactive	inactive	inactive	inactive	inactive	inactive		inactive		inactive	inactive	inactive	inactive	inactive	inactive	inactive		inactive		inactive
N[C@@H](CS)C(=O)O	inactive	inactive	inactive	inactive		inactive	inactive	inactive	inactive	inactive	inactive	inactive	inactive	inactive	inactive	inactive	inactive	inactive		inactive
c1cc(C(c2ccc(OCC3CO3)cc2)c2ccc(OCC3CO3)cc2)ccc1OCC1CO1 (stereo unspecified)	27.3 µM (active)	inactive	inactive	inactive	inactive			inactive	inactive	inactive	inactive	inactive			inactive	inactive				
CC(C)Cc1ccc(CC(=O)O)cc1	inactive	inactive	inactive	inactive	inactive			inactive	inactive	inactive	inactive	inactive	inactive	inactive	inactive	inactive	inactive	inactive	inactive	inactive
CCOC(=O)c1ccc(C2CCC(NC[C@H](O)COc3ccc(O)c(NS(C)(=O)=O)c3)CC2)cc1 (stereo partly specified)	56.4 µM (active)	inactive	inactive	inactive	inactive		inactive	inactive	inactive	inactive	8.69 µM (active)	inactive		7.96 µM (active)	0.0796 µM (active)	inactive	inactive			
CCCCC(CC)COCCCN (stereo unspecified)	inactive	inactive	inactive	inactive		inactive	inactive	inactive	inactive	17.2 µM (active)	inactive	inactive			inactive	inactive	inactive	inactive	inactive	inactive
